An excerpt weighted towards active compounds, which were near 2.6% of everything screened.
A549 viability – kills or reduces viability of A549 cells in Nrf2 counter-screen; A549 ARE-Fluc cells, CellTiter-Fluor viability, 18-24 h; Potency, µM (doses to about 46 µM), most hits filed as inhibitors; 390,000 compounds, 0.16% hits
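A549 ARE-Fluc cells in 5% FBS OPTI-MEM, 5000 cells/well, rested 2 h then exposed to compounds in concentration-response for 18-24 h at 37 °C. Viability by CellTiter-Fluor fluorescence (Ex 405/Em 525) after 30 min; luciferase luminescence (BugLite, 15 min, RT) read afterwards.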
AT treatment – potential ataxia-telangiectasia treatments restoring KAP-1 phosphorylation; F2112 A-T fibroblasts, KAP-1 phosphorylation AlphaLISA; neocarzinostatin DNA damage 30 min before lysis; Potency, µM (highest dose often 57.5 µM), actives largely listed as activators; 320,000 compounds, 0.19% hits; AID 485349; also: nearly all actives have a fitted effect of over 45% in size
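ATM-like activity read as KAP-1 phosphorylation via AlphaLISA donor/acceptor antibody pairs after lysis and 6 hr at 25C. Cells were ATM-null patient fibroblasts (F2112, hTERT), dosed 60 min, then exposed to the DSB inducer NCS for 30 min.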
CCT chaperon mod – modulators of cytosolic chaperonin (CCT/TRiC) activity | purified chaperonin ATPase assay, HTRF ADP detection, 30 min | activity change, % (no concentration beside the values), hits read low | 360,000 compounds, 0.3% hits | AID 651819; in the data active = activity change below about -30%
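We incubate TRiC, 40 or 20 nM final, with library compounds at 76 uM and 10 uM ATP for 30 min at 37 °C. ADP formed is detected with Transcreener HTRF reagents after 30 min at room temperature.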
TCR act – activators of T cell receptors | primary human leukocytes, anti-CD3, IL-2 HTRF, 48 h | 330,000 tested, under 10 active | Potency, µM (titrated, usually from 9.22 µM), most hits filed as activators
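48 hr co-incubation of compounds, a-CD3 beads and primary human leukocytes; IL-2 quantified homogeneously by HTRF with anti-IL-2 K and d2 conjugates.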
Nrf2 block – inhibitors of Nrf2 signaling. A549 ARE-Fluc reporter, luciferase luminescence, 18-24 h. Potency, µM (top dose mostly 46 µM), most hits filed as inhibitors. 360,000 compounds, 2.1% hits. AID 504444; also: nearly all actives have a fitted effect of over 60% in size
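A549 ARE_Fluc cells (5000/well, 5% FBS OPTI-MEM) pre-incubated 2 h, then treated with compounds 18-24 h at 37C/5% CO2 in concentration-response. CellTiter-Fluor viability read first; BugLite luciferase luminescence after 15 min at room temperature gives Nrf2 activity.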
Nrf2 ARE act – Nrf2 pathway activation. AREc32 ARE-luciferase reporter (MCF7-derived line), luminescence, 24 h. Potency, µM (titrated, usually from 46.1 µM), hits mostly activators. 410,000 compounds, 0.31% hits; also: nearly all actives have a fitted effect of over 65% in size
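ARE activation measured as luciferase luminescence (Steady-Glo, 30 min RT) in AREc32_Fluc cells after 24 hr compound exposure at 37 deg C, 5% CO2; cells seeded overnight at 1000/well in OPTI-MEM, 5% FBS.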
Numbers stand for hits; i = inactive; ? = inconclusive; nt = not tested or not shown; [ ] = dose if it differs, or a comment. Unless noted, calls follow the shape of the dose curve; as a rule, active = well fitted curve in the direction sought with a large enough effect; inconclusive = small, poorly fitted or top-dose-only effect, or another doubt; inactive = no such curve, though single readings can be large; an effect the other way counts as inactive or inconclusive.

SMILES	A549 viability	AT treatment	CCT chaperon mod	TCR act	Nrf2 block	Nrf2 ARE act
O=C(Nc1ccc(S(=O)(=O)N2CCCCCC2)cc1)c1cc(=O)c2ccccc2o1	i	nt	nt	nt	i	i
CCOC(=O)c1c(C)[nH]c(C(=O)Cn2nnc(-c3ccccc3Cl)n2)c1C	i	?	i	i	?	i
CCOC(=O)N1CCC(NC(=O)c2ccc(CO)c(C(=O)NC3CCN(C(=O)OCC)CC3)c2)CC1	i	i	i	i	i	i
COc1ccccc1-n1c(-c2ccccc2)c[nH]c1=S	i	i	i	i	i	i
O=C1c2[nH]nc(-c3ccccc3O)c2C(c2ccc(F)cc2)N1CCO (stereo not given)	i	nt	nt	nt	i	i
O=C(CNC(=S)N(Cc1ccccc1)Cc1ccccc1F)NCc1ccc(Cl)cc1	?	i	i	i	26µM	i
O=C(Nc1ccc(OC(F)(F)F)cc1)N1CCN(c2ccnc3cc(Cl)ccc23)CC1	?	i	i	i	4.61µM	i
O=[N+]([O-])c1ccccc1NC1CCN(Cc2ccccc2)CC1	i	i	i	i	i	i
C[C@@H](C(=O)Nc1ccc2ccccc2c1)[C@@H]1C[C@@]1(C)[C@@H](NC(=O)c1ccccc1)c1ccccc1	i	i	i	i	i	i
CCOc1ccc(NC(=S)c2ccc3ccccc3n2)cc1	i	i	-30	i	?	i
Cc1ccc(S(=O)(=O)Nc2cccc3ncccc23)s1	?	i	i	i	15µM	?
O=C(NCCc1cn2ccccc2n1)c1cc(COc2ccc3ncccc3c2)on1	?	i	i	i	16µM	i
Cn1cc(SCC(=O)NCCc2ccccc2)c2ccccc21	i	i	i	i	?	i
CCc1cccc(NC(=O)C2CCC(CNS(=O)(=O)c3ccc4c(c3)CCCC(=O)N4)CC2)c1 (stereo not given)	i	nt	nt	nt	13µM	i
CCCNC(=O)c1ccc(-n2c(-c3ccccc3)cc3c2CCCCC3)cc1	i	nt	nt	nt	i	12.6µM
c1ccc(CN2CCC(Nc3nc(-c4ccccc4)nc4ccccc34)CC2)cc1	?	i	i	i	?	i
CCOC(=O)c1cc(C)n(CC2CCC(C(=O)Nc3ccc(C)cc3)CC2)c1C (stereo not given)	i	nt	nt	nt	?	i
CCOC(=O)c1cc(-c2cccnc2)nn1-c1ccccc1	i	i	i	i	11.6µM	i
CN1C(=S)SC2CS(=O)(=O)CC21C (stereo not given)	i	i	i	i	i	i
O=C(COC(=O)c1cccc([N+](=O)[O-])c1)Nc1ccc(Cl)cn1	i	i	-42	i	?	i
CCOc1c2ccc(C(=O)NCc3ccc(OC(F)(F)F)cc3)cc2nn1CC	i	i	-59	i	i	i
COc1ccccc1C1c2c(ncn(-c3ccccc3)c2=N)Oc2ccc3ccccc3c21 (stereo not given)	21µM	nt	nt	nt	23µM	nt
CN(C)S(=O)(=O)c1ccc(N2CCCC2)c(C(=O)NNC(=O)c2ccc(Br)cc2)c1	i	i	i	i	i	i
CC(Oc1ccccc1)C(=O)Nc1ccc(C(N)=O)cc1 (stereo not given)	i	i	i	i	nt	i
O=c1c2ccccc2nc(-c2ccccc2O)n1Cc1ccccc1	i	nt	nt	nt	i	nt
SMILES	A549 viability	AT treatment	CCT chaperon mod	TCR act	Nrf2 block	Nrf2 ARE act
Cn1c2ccccc2c2nnc(SCCOc3ccccc3)nc21	i	nt	nt	nt	5.17µM	nt
COc1cccc(-c2nc(=S)c3c(o2)CCCC3)c1	i	i	i	i	i	11µM
C=C1C(=O)C=C2CN(C(=O)c3ccccc3)[C@@](Cc3ccc(F)cc3)(C(=O)OC)[C@@H]12	10µM	i	i	i	13µM	i
Cc1ccccc1NC(=O)Cn1cc(S(=O)(=O)c2ccccc2)c(=O)c2ccccc21	i	nt	nt	nt	i	i
COc1ccc(C(=O)OCC(=O)Nc2cc(C)on2)c(OC)c1OC	i	i	i	i	i	i
CN(CC(=O)Nc1cccc(F)c1)C(=O)c1cccc(S(=O)(=O)N2CCN(c3ccc(F)cc3)CC2)c1	?	nt	i	i	16.4µM	i
COc1ccc(NC(=O)Cn2c(=O)n(C(C)C)c(=O)c3oc4ccccc4c32)cc1Cl	i	nt	nt	nt	i	i
COc1ccc(N2CCN(C(=O)c3cnn(-c4ccc(F)cc4)c3-n3cccc3)CC2)cc1	i	nt	nt	nt	i	i
COc1cc(C2c3cc4c(cc3C(OC3OC5COC(c6cccs6)OC5C(O)C3O)C3COC(=O)C23)OCO4)cc(OC)c1O (stereo not given)	i	35µM	i	i	?	i
Cc1ccc(OCCN2CCN(C(=O)CCC(=O)Nc3nnc(CC(C)C)s3)CC2)cc1	i	i	i	i	10µM	i
CCc1ccc2oc(-c3ccc(NC(=O)c4cccc(Cl)c4Cl)cc3)nc2c1	i	nt	nt	nt	8.2µM	i
CC1Sc2ccc(S(=O)(=O)CCC(=O)N3CCN(c4cccc(Cl)c4)CC3)cc2NC1=O (stereo not given)	?	i	i	i	16µM	i
COc1cc(C=O)ccc1OCCCOc1ccccc1[N+](=O)[O-]	i	i	i	i	i	i
CCOc1ccc(N(CC)C(=O)c2cc3c(s2)-c2ccc(Cl)cc2SC3)cc1	?	nt	nt	nt	16µM	i
COc1ccc(NC(=O)c2cc(S(=O)(=O)N3CCOCC3)cs2)cc1	i	i	i	i	?	i
CC(C)(C)C(=O)Nc1ccc2c(c1)C(=O)C(=O)c1ccccc1-2	?	nt	nt	nt	21µM	nt
Fc1ccccc1C1c2cccn2CCN1C(=S)Nc1ccc(Br)cc1 (stereo not given)	i	i	i	i	?	i
O=C1CSC(=S)N1Cc1cccnc1	?	i	i	i	i	8.91µM
Cn1c(=O)c2[nH]c(CCCCCCCc3nc4ccccc4[nH]3)nc2n(C)c1=O	?	nt	i	i	16µM	i
CCOC(=O)c1sc(NC(=O)c2ccc(S(=O)(=O)N3CCOCC3)cc2)nc1-c1ccccc1	i	i	i	i	21µM	i
O=C(NCc1ccccc1F)c1cccs1	i	i	-37	nt	nt	i
Cc1ccc(CN(C(=O)c2ccc(F)cc2)c2ccccn2)o1	i	nt	nt	nt	i	i
Cc1ccc(/C=C/C(=O)c2ccccc(=O)c2O)cc1C	?	i	i	i	21µM	i
